We go through 3 compounds from PubChem BioAssay (EPA / NIEHS).

Assay [1] in a line: BSK_MyoF_SRB: Viability Assessment in the BioMAP Diversity Plus: MyoF Assay (AID 2284267).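 Further: total protein by SRB absorbance in parallel cultures as cytotoxicity measure; cells assessed 24 h after compound addition.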 The conditions noted are these: primary human lung fibroblasts. An outline of the steps:
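Confluent human lung fibroblasts were exposed to test chemicals for 24 h. Parallel wells were then fixed in 10% TCA, stained with 0.1% sulforhodamine B and measured at 560 nm. DMSO served as baseline for curve fitting.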

Read-out in assay [2]: Matrix Metallopeptidase 1 (MMP1), MMP1 (gene 4312)
Nature of the assay: BSK_MyoF_MMP1: BioMAP Diversity Plus: MyoF Assay for Matrix Metallopeptidase 1 (MMP1) Biomarker Activity (AID 2284268). The conditions noted are these: primary human lung fibroblasts. The method, then: (§1) BSK_MyoF is a cell-based, multiplexed-readout assay that uses lung fibroblasts, […], with measurements taken at 24 hours after chemical dosing in a microplate: 96-well plate.BSK_MyoF_MMP1 is an assay component measured in the BSK_MyoF assay. It measures PAI-1 antibody related to regulation of gene expression using ELISA technology.Data from the assay component BSK_MyoF_MMP1 was analyzed at the endpoint, BSK_MyoF_MMP1, in the positive analysis fitting direction relative to DMSO as the negative control and baseline of activity. Using a type of binding reporter, gain or loss-of-signal activity can be used to understand protein changes. To generalize the intended target to other relatable targets, this assay endpoint is annotated to the 'protease' intended target family, where the subfamily is 'matrix metalloproteinase'.
(§2) The levels of cell surface (or secreted, indicated by the prefix "s") biomarker endpoints were measured by ELISA. Overt cytotoxicity to cells in confluent adherent cultures (all systems other than the BT system) was assessed by measuring total protein levels using sulforhodamine B (SRB) staining in parallel cultures at the time of biomarker measurements, indicated as SRB endpoints. For proliferation assays for adherent cell types, individual cell types are cultured at sub-confluence and relative cell numbers quantified by SRB staining at time points optimized for each system (48 h: 3C and CASM3C systems; 72 h: BT and HDF3CGF systems; 96 h: SAg system). SRB was performed by staining cells with 0.1% SRB after fixation with 10% TCA and reading wells at 560 nm.Viability and proliferation of PBMC (T cells) was quantified by Alamar Blue reduction for the SAg and BT systems. […] Then, Alamar Blue (20 uL/well) (Invitrogen, Cat DAL1100) was added for 6 h, and the plates were read with a fluorescence microplate reader at 546/580 nm (excitation/emission). […] Plates were read after 6 h.

Read-out in assay [3]: TIMP metallopeptidase inhibitor 1 (TIMP1), TIMP1 (gene 7076)
The assay can be described thus: BSK_MyoF_TIMP1: BioMAP Diversity Plus: MyoF Assay for TIMP metallopeptidase inhibitor 1 (TIMP1) Biomarker Activity (AID 2284269). To be noted: primary human lung fibroblasts. An outline of the steps:
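TIMP-1 levels were determined by ELISA in human lung fibroblasts treated for 24 h. DMSO served as negative control and baseline for upward curve fitting.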

Read-out in assay [4]: Matrix Metallopeptidase 1 (MMP1), MMP1 (gene 4312)
Nature of the assay: BSK_BF4T_MMP1: BioMAP Diversity Plus: BF4T Assay for Matrix Metallopeptidase 1 (MMP1) Biomarker Activity (AID 2284270). To be noted: primary human bronchial epithelial cells with fibroblasts. An outline of the steps: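 MMP-1 quantified by ELISA in primary human bronchial epithelial/dermal fibroblast co-cultures, 24 hours post-dosing, with DMSO as baseline; parallel sulforhodamine B staining (560 nm) tracks overt cytotoxicity.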

Read-out in assay [5]: Matrix Metallopeptidase 3 (MMP3), MMP3 (gene 4314)
Nature of the assay: BSK_BF4T_MMP3: BioMAP Diversity Plus: BF4T Assay for Matrix Metallopeptidase 3 (MMP3) Biomarker Activity (AID 2284271). To be noted: primary human bronchial epithelial cells with fibroblasts. An outline of the steps: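 MMP-3 level read by ELISA after 24 h chemical exposure of bronchial epithelial cell/dermal fibroblast co-cultures, fitted upward relative to DMSO. Parallel cultures stained with 0.1% SRB after TCA fixation gauge overt cytotoxicity.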

Read-out in assay [6]: Tissue plasminogen activator (tPA), PLAT (gene 5327)
The assay can be described thus: BSK_BF4T_tPA: BioMAP Diversity Plus: BF4T Assay for Tissue plasminogen activator (tPA) Biomarker Activity (AID 2284272). The conditions noted are these: primary human bronchial epithelial cells with fibroblasts. An outline of the steps:
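tPA level quantified by ELISA at 24 h post-treatment in bronchial epithelial/dermal fibroblast co-cultures, gain of signal scored against DMSO baseline. Parallel cultures stained with 0.1% SRB (560 nm) to flag overt cytotoxicity.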

Read-out in assay [7]: Plasminogen Activator Inhibitor-1 (PAI1), SERPINE1 (gene 5054)
Nature of the assay: BSK_BF4T_PAI1: BioMAP Diversity Plus: BF4T Assay for Plasminogen Activator Inhibitor-1 (PAI1) Biomarker Activity (AID 2284273). To be noted: primary human bronchial epithelial cells with fibroblasts. The essentials:
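PAI-1 levels quantified by ELISA 24 h post-dosing in bronchial epithelial cell plus dermal fibroblast cultures. Signal gain referenced to DMSO baseline. Sulforhodamine B total-protein staining of parallel wells checked cytotoxicity.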

Assay [8] in a line: BSK_BF4T_SRB: Viability Assessment in the BioMAP Diversity Plus: BF4T Assay (AID 2284274). To be noted: primary human bronchial epithelial cells with fibroblasts. An outline of the steps: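 Cytotoxicity measured as total protein: cells fixed with 10% TCA, stained with 0.1% SRB, read at 560 nm. Bronchial epithelial/dermal fibroblast co-culture, 24 h after dosing, with positive-direction fitting relative to DMSO.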

Read-out in assay [9]: urokinase Plasminogen Activator (uPA), PLAU (gene 5328)
The assay can be described thus: BSK_BF4T_uPA: BioMAP Diversity Plus: BF4T Assay for urokinase Plasminogen Activator (uPA) Biomarker Activity (AID 2284275). To be noted: primary human bronchial epithelial cells with fibroblasts. An outline of the steps:
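uPA levels measured by ELISA at 24 hours in BF4T cultures (bronchial epithelial cells plus dermal fibroblasts) and compared with DMSO; cytotoxicity tracked in parallel cultures by sulforhodamine B staining.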

Read-out in assay [10]: Matrix Metallopeptidase 9 (MMP9), MMP9 (gene 4318)
The assay can be described thus: BSK_BF4T_MMP9: BioMAP Diversity Plus: BF4T Assay for Matrix Metallopeptidase 9 (MMP9) Biomarker Activity (AID 2284276). The conditions noted are these: primary human bronchial epithelial cells with fibroblasts. The procedure:
as §1, with “BSK_BF4T” for “BSK_MyoF”, “bronchial epithelial cells and dermal” for “lung”, “plate.BSK_BF4T_MMP9” for “plate.BSK_MyoF_MMP1”, “MMP-9” for “PAI-1”, “BSK_BF4T_MMP9” for “BSK_MyoF_MMP1”, “BSK_BF4T_MMP9,” for “BSK_MyoF_MMP1,”
as §2

As usually defined, the AC50 is the concentration at which the activity in the assay is half-maximal.

Values joined by “and” are separate entries in the source; they are usually repeats but may differ in a detail not shown here. Equal values may be shown once. A structure can be active in one record and inactive in another. Active and inactive are the calls of the source. How the source made its calls: active means hit-call score of the fitted dose curve at least 0.9, where 1 is the maximum; inactive means score below 0.9.

For `ClC1C(Cl)C(Cl)C(Cl)C(Cl)C1Cl` (configuration not stated), the AC50 in assay [1] was 18.6 µM (active) and 726 nM (active); in assay [2] it was 8.25 µM (active) and 6.92 µM (active) and 292 nM (active). Further, the result in [1] and in assay [3] was inactive.

`O=C(O)C(F)(F)C(F)(F)C(F)(F)C(F)(F)C(F)(F)C(F)(F)C(F)(F)F`: the outcome in [1], in assay [2], in [3], in [4], in assay [5] and in assay [6] was inactive. Further, the result in [7], in assay [8], in assay [9] and in assay [10] was inactive. Besides, the AC50 in assay [6] is 30 µM (active) and 1.85 µM (active).

For the compound `O=S(=O)(O)C(F)(F)C(F)(F)C(F)(F)C(F)(F)C(F)(F)C(F)(F)C(F)(F)C(F)(F)F`, the result in assay [1], in assay [2], in assay [3], in assay [4], in [5] and in [6] was inactive. Also, the result in assay [7], in [8], in assay [9] and in assay [10] was inactive. Besides, the AC50 in assay [5] was 14.7 µM (active); in [10], 17.1 µM (active).
